Where “and” joins values, the source holds several entries; their conditions need not be identical. Equal entries are not always repeated. About 83,000 compounds went through this panel and 20% of them were active in at least one assay; those are over-represented in the sample as a whole.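 48-hour exposure, single concentration, 96-well plates; percent growth endpoint where 0 means no net growth. Active: below 10.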 A number with no mark means an inactive call. Calls of active or inactive are those of the source.
What follows are compounds tested on HL-60(TB) leukemia (assay: NCI-60 one-dose screen, 48 h (100 = growth as untreated, 0 = no growth, -100 = all killed)). Settings: 10 µM unless noted.

`O=C1C(SCCO)=C(SCCO)C(=O)N1c1ccc(-c2ccccc2)cc1` was tested, and the growth was -44.2% (active).
For `COC12C=C/C(=C(/C(=O)OCc3ccncc3)C(=O)CCCCCCCCC3(OC)C=C/C(=C(/C(=O)OCc4ccncc4)C(=O)CCCCCCCC1)O3)O2`, the growth was -22.9% (active).
For `CCN(CC)CC(C)(C)C(=O)/C=C/c1ccc(Cl)c(Cl)c1`, the growth was -10.2% (active).
`O=C(Oc1cccc(OC(=O)c2ccccc2)c1)c1ccccc1` was tested, and the growth was 73% and 114%.
`O=c1oc2ccc(-c3ccc(F)cc3F)cc2c(=O)n1-c1ccc(Cl)c(C(F)(F)F)c1` was tested, and the growth was 1.69% (active).
In the case of `COc1ccc(-c2cc3ccc(N(C)C)cc3nc2N)c(F)c1`, the growth is reported as -15.4% (active).

Point of comparison: `CCN1c2ccccc2C(Cl)(c2ccc(N(C)C)cc2)c2ccccc21`, growth 14%. Against it:
- Cc1ccc(Nc2c(C(N)=O)cnc3ccc(-c4csc(N)n4)cc23)cc1 — higher, 109%
- Cc1cc(C)c2c(-c3nnc(N)s3)cc(=O)oc2c1 — higher, 98%
- CCCCOc1ccc(NC(=O)n2nc(N=NN(C)C)c3ccc(Cl)cc32)cc1 — higher, 107%
- CC(=O)Nc1nc(C)c(C(=O)NNC=O)s1 — higher, 104%
- O=C1OC(=O)C2C1CC=CC2c1ccccc1 (stereo not given) — higher, 69.1%
- COc1ccc(-c2cc(-c3cn(-c4cccc(Cl)c4)nc3-c3ccc(OC)cc3)[nH]c(=S)n2)cc1 — higher, 60.4%
- Nc1c2c(nc3ccc(Br)cc13)CC(c1ccccc1)CC2=O (stereo not given) — lower, 10.7%
- COc1cc(NC(=O)CCSc2nc3ccccc3c(=O)n2CCc2ccccn2)cc(OC)c1OC — higher, 99.1%
- Cc1c(C(N)=O)sc2ncn(CC(=O)NN=C3CCCCC3)c(=O)c12 — higher, 123%
- CCOC(=O)C12CCCC1=CC(=O)CC2 (stereo not given) — higher, 100%
- CCOC(=O)CC(S(=O)(=O)c1ccccc1)S(=O)(=O)c1ccccc1 — higher, 67.9%
- COc1ccc(-c2nsc3c2NC(=O)CC3c2ccc(Cl)cc2)cc1 (stereo not given) — higher, 80.1%
- CN(C=O)c1ccccc1 — higher, 101%
- NC(=Nc1ccc(N)cc1)C(N)=Nc1ccc(N)cc1 — higher, 59.6%
- O=C(/C=C/c1cccs1)c1ccc(Cl)nc1 — higher, 100%
- COc1cc(-c2csc(NC(=O)c3cc(-n4cnc(C)c4)cc(C(F)(F)F)c3)n2)cc(OC)c1OC — higher, 61%
- CCOC(=O)c1[nH]c(C)c(C(=O)OCc2ccccc2C#N)c1C — higher, 86.6%
- O=C(Nc1cccc(Cl)c1)c1cc([N+](=O)[O-])ccc1O — higher, 44.4%
